Screening results as filed in PubChem BioAssay.
An excerpt weighted towards active compounds, which were near 2.4% of everything screened.
PGK inhibitor: blocks T. brucei phosphoglycerate kinase | PGK/GAPDH coupled, Kinase-Glo luminescence, 60 min | Potency, µM (top dose mostly 57.5 µM), without a hit: at the top dose activity change, negative = inhibition, usual class: inhibitors | 380,000 tested, 0.043% active; further: on the % scale 0 is the no-effect control and ±100 the full control effect; nearly all actives have a fitted effect of over 60% in size
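Luminescent ATP detection (Kinase-Glo Plus) follows a 60-minute room-temperature incubation, with wells lacking PGK as controls. Buffer: 100 mM TEA (pH 7.6), 5 mM MgCl2, 0.01% Tween-20. Coupling enzyme GAPDH (100 nM final) supplies unstable 1,3-BPG in-well.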
POLH inh: inhibitors of human DNA polymerase eta; 390,000 tested, 1.2% active; Potency, µM (titrated, usually from 114 µM), for the others: top-dose activity change, negative = inhibition, actives largely listed as inhibitors; AID 588591; Q9Y253; recombinant Pol eta, fluorescent DNA replication assay; further: on the % scale 0 is the no-effect control and ±100 the full control effect
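Pol eta at 10 nM preincubated with compounds 15 min at room temperature; reaction started with fluorescent substrate (50 nM final) and read kinetically at 0 and 10 min.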
POLK inh: inhibitors of human DNA polymerase kappa; Q9UBT6; purified Pol kappa, fluorescent DNA synthesis assay, 10 min; Potency, µM (top dose mostly 107 µM), inactives show at the top dose activity, negative = inhibition, hits mostly inhibitors; 400,000 tested, 0.53% active; AID 588579; further: on the % scale 0 is the no-effect control and ±100 the full control effect
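Inhibition of 10 nM Pol kappa is measured by a fluorescent read-out at 0 and 10 min following addition of 50 nM substrate (final), with a 15-min room-temperature compound preincubation.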
Pol beta inh: blocks human DNA polymerase beta activity. AID 485314. 340,000 tested, 1.3% active. P06746. Pol beta primer extension/strand displacement, fluorescence kinetic. Potency, µM (titrated, usually from 114 µM), for inactives: at the top dose activity change, negative = inhibition, usual class: inhibitors; further: on the % scale 0 is the no-effect control and ±100 the full control effect
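Values derive from four-parameter Hill fits of normalized kinetic data: reads at 0 and 10 min following addition of 50 nM substrate to 10 nM Pol beta preincubated 15 min with compound.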
FEN1 inhibitor: blocks human flap endonuclease 1; AID 588795; Potency, µM (top dose mostly 114 µM), for inactives: at the top dose activity change, negative = inhibition, hits mostly inhibitors; 390,000 tested, 0.35% active; Recombinant FEN1 flap cleavage, fluorescence, 15 min; further: on the % scale 0 is the no-effect control and ±100 the full control effect; nearly all actives have a fitted effect of over 65% in size
Target sequence (P39748 whole entry, looked up): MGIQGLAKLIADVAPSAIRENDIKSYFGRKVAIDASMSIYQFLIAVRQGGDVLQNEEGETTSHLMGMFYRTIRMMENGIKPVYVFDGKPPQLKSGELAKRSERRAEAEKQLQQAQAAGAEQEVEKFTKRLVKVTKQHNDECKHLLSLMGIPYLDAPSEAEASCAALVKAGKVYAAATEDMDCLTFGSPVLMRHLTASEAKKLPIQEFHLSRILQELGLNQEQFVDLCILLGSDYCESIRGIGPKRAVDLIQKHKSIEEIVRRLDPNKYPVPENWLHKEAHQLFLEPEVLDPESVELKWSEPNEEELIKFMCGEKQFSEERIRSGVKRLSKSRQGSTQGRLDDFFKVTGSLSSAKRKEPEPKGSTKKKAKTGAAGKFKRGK
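Steps: FEN1 (10 nM) dispensed; compound added by pin tool; 15 min at room temperature; substrate added to 50 nM final; reads at 0 min and 15 min; data normalized and fitted (four-parameter Hill).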
POLI inh: DNA polymerase iota (human) inhibition | Q9UNA4 | Pol iota fluorescent replication assay, 10 min | Potency, µM (titrated, usually from 115 µM), inactives show at the top dose activity, negative = inhibition, actives largely listed as inhibitors | 390,000 tested, 1% active | AID 588590
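Pol iota at 10 nM preincubated 15 min with compounds at room temperature; reaction started with fluorescent substrate, 50 nM final. Fluorescence read kinetically at 0 and 10 min; buffer-only wells as negative control.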
The depositor's hits bear a star; i = inactive; u = inconclusive; x = no result given; [ ] = another dose, or the depositor's remark. The call rests on the fitted dose curve; in most records, active means well fitted curve in the direction sought with a large enough effect; inconclusive means small, poorly fitted or top-dose-only effect, or another doubt; inactive means no such curve, though single readings can be large; an effect the other way counts as inactive or inconclusive. Potency means the concentration at half of the fitted maximal effect.

SMILES	PGK inhibitor	POLH inh	POLK inh	Pol beta inh	FEN1 inhibitor	POLI inh
O=C(COc1ccc(Cl)cc1)Nc1ncc([N+](=O)[O-])s1	-2%	-19%	2%	0%	6%	5%
O=C(CSc1nnc(NC(=O)C2CC(=O)N(c3ccccc3)C2)s1)NCc1ccco1 (configuration not stated)	-3%	u	u	89µM*	-13%	50µM*
COc1ccc(OC)c(/C=N/NC(=O)c2cc3c(OC)cccc3[nH]2)c1	12%	-19%	-16%	-10%	-33%	19%
Fc1cccc(NCCc2c[nH]c3ccccc23)n1	i	-15%	11%	36%	7%	13%
CC1=C(C(=O)OCC(Cl)(Cl)Cl)N2C(=O)C(NC(=O)Cc3ccccc3)C2SC1 (configuration not stated)	0%	8%	-12%	2%	0%	76%
Cc1ccccc1Nc1c(-c2ccc(Cl)s2)nc2c(C)cccn12	-3%	-15%	-24%	11µM*	-6%	-39%
CC1(C)CC(=O)C2=C(C1)NC(=O)NC2c1ccccc1 (configuration not stated)	7%	-5%	-12%	23%	14%	0%
Cc1ccc(C(=O)N/N=C2\CCc3ccccc32)c(C)c1	-5%	-1%	-3%	0.16µM*	-1%	22%
Nc1nonc1-c1nc2ccccc2n1CC(=O)Nc1ccccc1C(=O)O	-6%	-6%	-15%	-1%	2%	8%
Cc1cccc(NC(=O)Cn2nnc(C(=O)NCc3cccs3)c2N)c1C	-3%	-10%	-27%	0%	1%	6%
Cc1ccc(/C=C/C(=O)Nc2nccs2)o1	11%	-3%	3%	86%	-2%	64%
CCOc1ccc(C(=O)Nc2ccc(-c3nc4cc(CC)ccc4o3)cc2)cc1	-19%	-10%	-8%	0%	-1%	89µM*
Cc1cc(Nc2ccc(O)cc2)ccc1N	x	x	-26%	x	u	20µM*
O=c1c2c([nH]c3ccccc13)C(=C1CCCC1)CC2	-9%	20µM*	40µM*	32µM*	-7%	u
CCOc1ccc(C(=O)Nc2ccc(-c3nc4cc(C)ccc4o3)cc2)cc1	-4%	-16%	-5%[60.1 µM]	8%	-2%	-19%
CC(=O)N1CCc2c(sc3c2c(=O)n(CCc2ccccc2)c(=O)n3Cc2ccc(F)cc2)C1	3%	-18%	-7%	3%	-1%	-2%
O=C(c1cc2ncc(Br)cn2n1)N1CCN(C(=O)c2ccco2)CC1	-13%	13µM*	-14%	u	11%	u
COC(=O)CCCC1=CC2=CC(=O)C(C)(OC(=O)c3cccs3)C(=O)C2=CN1C1CCCC1 (configuration not stated)	2%	1%	-8%	6%	10%	u
CCOc1ccc(NC(=O)C(=O)NCC(c2cccnc2)N2CCc3ccccc32)cc1 (configuration not stated)	3%	-8%	-6%	4%	24%	5%
CCCOc1ccc(/C=c2\sc3nc(-c4ccco4)nn3c2=O)cc1OCC	-16%	u	u	u	2%	22µM*
C=CCSc1nc(-c2ccccc2)c(C#N)c(=O)[nH]1	-9%	-7%	6%	-6%	-11%	75%
CC1CCCCN1C(=O)CSc1nc2ccccc2nc1Cc1ccc(Cl)cc1 (configuration not stated)	-3%	-25%	-15%[60.1 µM]	-17%	-17%	4%
COc1ccc(C(=O)COC(=O)c2cc([N+](=O)[O-])ccc2N2CCOCC2)c(OC)c1	-7%	u	-17%	x	-3%	79µM*
CCOC(=O)/C=C1\SCC(=O)N1Cc1nnc(-c2ccccc2Br)o1	-12%	u	-7%	22µM*	-9%	u
O=C(/C=C/c1ccc(Br)o1)Nc1nnc(C2CC2)s1	x	x	x	25µM*	x	x
O=C(CSc1nnc(Nc2ccccc2F)s1)NCc1ccco1	-13%	14µM*	u	40µM*	-8%	u
